The campaign covered roughly 140,000 compounds. About 4,300 (3.1%) were called active. Not shown: some 21% with an inconclusive outcome. This excerpt belongs to a sample that is enriched for actives. A number with no mark means an inactive call.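 The calls were made as follows: active = readout at or below -70, meaning at least 70% loss of cells showing the perinucleolar compartment, a nuclear body marking cancer cells; inconclusive = readout between -30 and a set limit; inactive = the rest.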
Experiment: High Content Assay for Compounds that inhibit the Assembly of the Perinucleolar Compartment;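 also: plate controls were DMSO wells for no effect and camptothecin positive control wells for full effect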
Conditions: PC3M PTB-GFP, PNC prevalence imaging, 16 h; at 10 µM; hits give low values
In short: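 Read-out is percentage of cells bearing a perinucleolar compartment, from automated 20x imaging of fixed, Hoechst-stained PC3M PTB-GFP cells. Cells were seeded 4 h, then exposed 16 h to compound (23 nl of library stock) in duplicate plates.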
In the case of O=C(NCc1cccs1)C(=O)NCC1OCCCN1S(=O)(=O)c1ccc(F)cc1 (configuration not stated), the activity change (PNC), negative = inhibition is reported as 17.8%.
Cc1ccc(C(=O)/C=C/c2c(C)nn(-c3ccccc3)c2Cl)cc1 showed an activity change (PNC), negative = inhibition of -11.1%.
In the case of Cc1ccc(NC(=O)CSCC(=O)NC2CCCCC2)cc1, the activity change (PNC), negative = inhibition is reported as 13.8%.
CC(NC(=O)Nc1ccccc1)c1ccccc1 (configuration not stated) showed an activity change (PNC), negative = inhibition of -11.3%.
CCOc1ccc(NC(=O)CSc2ncnc3c2sc2ccccc23)cc1 gave an activity change (PNC), negative = inhibition of 42.2%.
With N/C(=N\OC(=O)N1c2ccccc2Sc2ccccc21)c1ccc(Br)cc1 the activity change (PNC), negative = inhibition was -113% (active).
Cc1nc2sc(C(=O)c3ccccc3)c(N)c2c2c1CCCC2 gave an activity change (PNC), negative = inhibition of 7.19%.
In the case of Cc1[nH]c2ccccc2c1/C=N\NC(=O)Cn1nnc(-c2ccccc2)n1, the activity change (PNC), negative = inhibition is reported as 40.3%.
In the case of COc1ccc(C(=O)CN(C(=O)c2ccc(Cl)cc2)N2C(=O)c3ccccc3C2=O)cc1, the activity change (PNC), negative = inhibition is reported as -9.88%.
CCCCCC(=O)Nc1ccc(S(=O)(=O)Nc2ccc(Cl)nn2)cc1 gave an activity change (PNC), negative = inhibition of 31.2%.
For CCCCNc1nc2c(c(=O)n(C)c(=O)n2C)n1Cc1cccc(OC)c1, the activity change (PNC), negative = inhibition was -17.3%.
CS(=O)(=O)Nc1ccc(C(=O)N2CCCC2)cc1 showed an activity change (PNC), negative = inhibition of 3.33%.
Compound CS(=O)(=O)N(Cc1ccc(Cl)cc1)c1ccc(C(=O)NCCSCc2ccco2)cc1 has an activity change (PNC), negative = inhibition of 22.9%.
For CCn1c(NC(=O)c2nn(C)cc2Br)nc2ccccc21, the activity change (PNC), negative = inhibition was -114% (active).
O=C1NC(=Nc2ccc(Cl)cc2)SC1Cc1cccc(Cl)c1Cl (configuration not stated) gave an activity change (PNC), negative = inhibition of 66.6%.
CCCCN1C(=O)c2ccc(C(=O)Nc3ccc(S(=O)(=O)N(C)C)cc3)cc2C1=O showed an activity change (PNC), negative = inhibition of -17.6%.
Compound Cc1ccc(N(Cc2cc3ccccc3[nH]c2=O)C(=O)c2cccs2)cc1 has an activity change (PNC), negative = inhibition of 4.02%.
In the case of CCc1cccc(C)c1NC(=O)COC(=O)Cc1ccsc1, the activity change (PNC), negative = inhibition is reported as -6%.
For Cc1cc(C)c2c(n1)sc1c(=O)n(-c3ccccc3)c(=O)[nH]c12, the activity change (PNC), negative = inhibition was 19.8%.
With CCOC(=O)c1nn(-c2ccccc2F)c2nc(Nc3ccccc3)cc(=O)n12 the activity change (PNC), negative = inhibition was -91% (active).
Compound Cc1ccc(OCCOCCOc2ccc(Br)cc2/C=N\NC(=O)c2ccncc2)cc1 has an activity change (PNC), negative = inhibition of -9.62%.
With O=S(=O)(NCCc1ccncc1)c1ccccc1 the activity change (PNC), negative = inhibition was 50.6%.
With COc1cc(C(=O)Nc2oc(-c3ccccc3)c(-c3ccccc3)c2C#N)cc(OC)c1OC the activity change (PNC), negative = inhibition was -87.4% (active).
OC(COc1ccc2ccccc2c1)CN1CCOCC1 (configuration not stated) gave an activity change (PNC), negative = inhibition of 13%.
CCCn1nc(NS(=O)(=O)c2ccccc2)c2cc3cc(C)ccc3nc21 gave an activity change (PNC), negative = inhibition of 9.97%.
COc1ccc(-c2cc(C(=O)NC(Cc3c[nH]c4ccccc34)C(=O)O)c(C)o2)cc1OC (configuration not stated) gave an activity change (PNC), negative = inhibition of 41%.
Cc1cc([N+](=O)[O-])nn1CC(=O)Nc1ccc(Cc2ccncc2)cc1 showed an activity change (PNC), negative = inhibition of -5.96%.
O=C(CN1CCN(S(=O)(=O)c2ccc(Br)cc2)CC1)Nc1ccccc1C(=O)c1ccccc1 gave an activity change (PNC), negative = inhibition of 41.1%.
Work on COc1ccccc1Nc1ncc(C(C)=O)c(C)n1 yielded an activity change (PNC), negative = inhibition of 9.62%.
In the case of COc1ccc(-c2c(C(C)=O)c(C)nc3sc4c(=O)n(-c5ccc(C)cc5)nnc4c23)cc1, the activity change (PNC), negative = inhibition is reported as -106% (active).
In the case of COc1ccc(NC(=O)Nc2ccc3nsnc3c2)cc1, the activity change (PNC), negative = inhibition is reported as -27.5%.
With CO/N=C(\N)c1ccc([N+](=O)[O-])cc1 the activity change (PNC), negative = inhibition was 28.8%.
In the case of Cc1cccc(NC(=O)C2CC(=O)OC23CCCC3)c1 (configuration not stated), the activity change (PNC), negative = inhibition is reported as -100% (active).
Cc1cc(C)cc(OCC(=O)Nc2nc3ccc([N+](=O)[O-])cc3s2)c1 gave an activity change (PNC), negative = inhibition of 84.2%.
With CCOC(=O)C1=C(CC)Nc2ccccc2N=C1NC(=O)c1cccc(S(=O)(=O)N2CCCC2)c1 the activity change (PNC), negative = inhibition was -114% (active).
Compound COC(=O)C(C)N(C#N)c1nc(C)nc(C)n1 (configuration not stated) has an activity change (PNC), negative = inhibition of 10.7%.
For COc1cc(NC(=O)Nc2ccc(C)cc2)cc([N+](=O)[O-])c1, the activity change (PNC), negative = inhibition was -87.1% (active).
Compound CC(C)(C)CC(C)(C)NCC(O)COCCOc1ccc(Br)cc1 (configuration not stated) has an activity change (PNC), negative = inhibition of 6.23%.
With O=C(CN1C(=O)NC2(CCCCCC2)C1=O)NCc1cccs1 the activity change (PNC), negative = inhibition was -4.41%.
With O=C(COC(=O)c1cc([N+](=O)[O-])ccc1NCc1ccccc1)NC1CCCCC1 the activity change (PNC), negative = inhibition was 50.7%.
In the case of Cc1cc(C)cc(NC(=S)NCCc2c[nH]c3ccccc23)c1, the activity change (PNC), negative = inhibition is reported as 22.2%.
With Cc1ccccc1NC(=O)CNc1ccccc1N1CCCCC1 the activity change (PNC), negative = inhibition was -94.9% (active).
COc1ccc(NC(=O)Nc2ccc3nc(C)c(C)nc3c2)cc1 showed an activity change (PNC), negative = inhibition of 5.41%.
Work on Cc1cc(C(C)(C)C)cc(C)c1N yielded an activity change (PNC), negative = inhibition of 15.5%.
CCOC(=O)c1sc(NC(=O)c2cc(S(=O)(=O)N3CCOCC3)ccc2C)nc1C showed an activity change (PNC), negative = inhibition of -23.4%.
With O=C(NC(=S)Nc1ccc2oc(=O)ccc2c1)c1ccc(-c2cccc(Cl)c2Cl)o1 the activity change (PNC), negative = inhibition was -8.36%.
Cc1cc(C)cc(NC(=S)NCc2ccc(F)cc2)c1 showed an activity change (PNC), negative = inhibition of 35.9%.

From PubChem BioAssay AID2417 (National Center for Advancing Translational Sciences (NCATS), 2010)
